# Screening results as filed in PubChem BioAssay.
# ATG4B inhibitor – ATG4B (human) cysteine protease inhibition. Q9Y4P1. ATG4B cleavage of LC3-PLA2, NBD-HPC fluorescence, 1 h. inhibition, % at 8.33 µM. 0.51% of 340,000 active. AID 504462; in the data active = inhibition above about 40%
# Target sequence (Q9Y4P1 whole entry, looked up): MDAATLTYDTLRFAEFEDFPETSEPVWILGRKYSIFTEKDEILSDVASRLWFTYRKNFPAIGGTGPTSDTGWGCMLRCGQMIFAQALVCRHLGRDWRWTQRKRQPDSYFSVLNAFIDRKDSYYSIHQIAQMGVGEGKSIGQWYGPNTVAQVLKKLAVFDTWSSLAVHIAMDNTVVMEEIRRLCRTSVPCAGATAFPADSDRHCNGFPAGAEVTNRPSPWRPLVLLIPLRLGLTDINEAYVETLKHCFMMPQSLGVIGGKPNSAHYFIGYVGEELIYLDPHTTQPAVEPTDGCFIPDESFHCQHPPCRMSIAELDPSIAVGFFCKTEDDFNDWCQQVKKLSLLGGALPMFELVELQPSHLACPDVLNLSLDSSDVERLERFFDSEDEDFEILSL
# MEKK3 PB1 HTS – raises or lowers MEK5 binding to the human MEKK3 PB1 domain; Q99759; bead-based flow cytometry, Alexa488-MEK5 binding to MEKK3; actives lie on both sides; 0 = blocked by unlabeled MEK5, 100 = vehicle; binding response (% of control), % at 10 µM; 1.4% of 290,000 active; AID 1529;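 active = binding response more than 3 SD above or below the average of its plate-row segment, actives on both sides; inconclusive = wells at one plate position flagged as instrument error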;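 also: Alexa488 bead fluorescence after subtracting the streptavidin-only scavenger bead signal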
# UBC13 inh – inhibitors of human UBC13 polyubiquitin chain formation | 0.47% of 330,000 active | AID 485273 | TR-FRET | inhibition, % at 20 µM; in the data active = inhibition above about 45%, passing the limit was not always enough; inconclusive = no clear call, values can overlap the other calls
# MEKK2mut PB1 HTS – signal of MEK5 binding to mutant human MEKK2 PB1 domain | bead flow cytometry, Alexa488-MEK5 binding to MEKK2 mutant | 0.35% of 290,000 active | AID 1530 | percent response, % at 10 µM; in the data active = percent response above about 24%, passing the limit was not always enough
# MEKK2 WT-MEK5 – raises or lowers MEK5 binding to wildtype human MEKK2 PB1 domain; 1.1% of 290,000 active; binding response (% of control), % at 10 µM; AID 1531; bead flow cytometry, Alexa488-MEK5 binding to MEKK2 WT; actives lie on both sides; in the data active = binding response below about 67% or above about 130%; inconclusive = no clear call, values can overlap the other calls; inactive = in between
# PREPL inhibitor – inhibitors of human prolyl oligopeptidase-like enzyme PREPL; Q4J6C6; recombinant PREPL, fluorescence polarization activity-based probe; inhibition, % at 5.96 µM; 0.68% of 320,000 active; AID 2751; in the data active = inhibition above about 43%
# Casp3 UBC13 ctr – inhibits human caspase-3 in UBC13 counter-screen | 4% of 1,400 active | shares compounds with UBC13 inh | AID 488856 | inhibition, % at 20 µM | Recombinant caspase-3, Caspase-Glo 3/7 luminescence, 60 min;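 active = mean inhibition across replicates above about 26%, limit read from the data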
# UBC13 conf – confirmation of human UBC13 polyubiquitin inhibitors | shares compounds with UBC13 inh | UBC13 polyubiquitination, TR-FRET, biochemical | inhibition, % at 10 µM | 68% of 1,400 active; in the data active = inhibition above about 45%; inconclusive = no clear call, values can overlap the other calls
# ATG4B confirm – confirmation of human ATG4B inhibitors; shares compounds with ATG4B inhibitor; ATG4B protease fluorescent substrate cleavage assay; inhibition, % at 8.33 µM; 92% of 320 active; in the data active = inhibition above about 39%
# PLA2 counter – counter-screen for ATG4B inhibitors: human phospholipase A2. inhibition, % at 8.33 µM. purified PLA2, NBD-C6-HPC fluorescence, 45 min. shares compounds with ATG4B inhibitor. AID 588402. 66% of 1,600 active; in the data active = inhibition above about 50%
# A number is an active result; i = inactive; ? = inconclusive; nt = not tested or not shown. Only some compounds are listed: those with a hit (about 3.1% of all), similar ones and a draw of the others.
SMILES,ATG4B inhibitor,MEKK3 PB1 HTS,UBC13 inh,MEKK2mut PB1 HTS,MEKK2 WT-MEK5,PREPL inhibitor,PLA2 counter,others
Cc1cc(OCC(=O)NC(Cc2ccc(Cl)cc2)C(=O)O)c2c3c(c(=O)oc2c1)CCCC3 (stereo unspecified),45.0,i,i,i,i,i,72.0,
COc1ccc(-c2cc(=Nc3cccc(C(=O)O)c3)c3cc(C)ccc3o2)cc1,60.8,i,i,i,i,i,76.1,
O=c1c2ccccc2nc(/C=C/c2ccccc2)n1-c1ccccc1O,61.6,i,i,i,i,i,70.0,
CCCCCCN=C(C)c1c(O)n(CCCC)c(=O)[nH]c1=O,i,i,i,i,i,i,nt,
O=c1[nH]c(=O)n(Cc2ccccc2)c(O)c1C=Nc1ccc(CN2CCOCC2)cc1,i,i,i,i,i,i,nt,
O=c1c2cc(Br)ccc2[nH]c(=S)n1-c1ccccc1,i,i,46.5,i,i,i,nt,Casp3 UBC13 ctr=i;UBC13 conf=?
CN(C)C1C(=O)C(C(N)=O)=C(O)C2(O)C(=O)C3=C(O)c4c(O)cccc4C(C)(O)C3CC12 (stereo unspecified),i,i,nt,i,i,i,nt,
CN(C)[C@@H]1C(=O)C(C(N)=O)=C(O)[C@@]2(O)C(=O)C3=C(O)c4c(O)ccc(Cl)c4[C@@](C)(O)C3C[C@@H]12 (stereo partly specified),79.8,i,nt,i,i,nt,i,ATG4B confirm=47.2
O=c1c2ccccc2nc(/C=C/c2ccc(O)cc2)n1-c1ccccc1O,i,i,i,i,i,i,nt,
NCc1cc(=O)[nH]o1,i,nt,i,nt,nt,i,nt,
O=P(Oc1ccccc1)(Oc1ccccc1)N1CCOCC1,i,nt,nt,nt,nt,nt,nt,
CCOC(=O)C1=C(C)N(C)C2(C)CC1c1ccccc1O2 (stereo unspecified),48.3,i,i,i,i,i,i,
Cc1ccc2[nH]c(=S)n(-c3cccnc3)c(=O)c2c1,i,i,49.7,i,i,i,nt,Casp3 UBC13 ctr=i;UBC13 conf=?
Cc1ccc(-c2nn(Cc3ccccc3)cc2C=O)cc1,48.0,i,i,i,i,i,58.8,
Cc1ccc(-c2nn(Cc3ccccc3)cc2C=O)cc1C,61.3,i,i,i,i,i,77.7,
Clc1ccccc1CN1CCN(c2ccccc2Cl)CC1,46.2,i,i,i,i,i,i,ATG4B confirm=69.6
CC12CC(c3ccccc3O1)C(C(=O)OCc1ccccc1)C(=O)N2 (stereo unspecified),i,i,i,i,i,i,nt,
Cc1ccc(Cn2cc(C=O)c(-c3ccc(F)cc3)n2)cc1,i,i,i,i,i,i,nt,
CC(C)(C)C(=O)N1Cc2cnnn2-c2ccccc2C1C#N (stereo unspecified),i,nt,nt,nt,nt,nt,nt,
C=CC(=O)NCNC(=O)C=C,i,nt,i,nt,nt,i,nt,
N=c1sccn1Cc1ccccc1F,i,i,nt,i,i,nt,nt,
O=c1c2ccccc2[nH]c(=S)n1-c1ccc(Br)cc1,i,i,i,i,i,i,nt,
